The whole screen tested about 65,000 compounds, of which about 2,100 (3.2%) showed an effect of 50% or more. The median lay at about -52%. Only a selection was taken, and strong results are over-represented in it overall.
Test system: Plasmodium falciparum
Assay: Screen against P. falciparum Asexual Blood Stage (ABS), at 5uM
Format: functional, Dd2
Settings: tested at 5 uM

Point of comparison: `Cc1nc(C)c(C(=O)N2C[C@@H](C(=O)O)[C@H](C3CC3)C2)s1`, INHIBITION -75.7%. Against it:
- COCCN1CCC2(CC1)CC(NCc1cncn1C)c1ccccc12 (configuration not stated) — higher, -18.1%
- CC(C)CN1CCC(NC(=O)c2ccc(F)cc2F)CC1 — lower, -150%
- CCN1CCC(NC(=O)c2ccc(F)cc2I)CC1 — higher, 50%
- CC(C)CN1CCC(NC(=O)c2ccc(F)cc2I)CC1 — higher, 23.2%
- O=C(NCCc1ccccc1F)NCC(O)c1cccc(F)c1 (configuration not stated) — lower, -156%
- NC(=O)c1cc2c(nc1Oc1cccc(CN3CCCC3)c1F)CCC2 — higher, -10.3%
- COc1cc(C(=O)NS(=O)(=O)c2cncc(Br)c2)ccc1C — higher, -28.1%
- NC(=O)CN1CCCC(c2nccnc2Oc2cccc(F)c2)C1 (configuration not stated) — higher, -47.7%
- Cc1cc(C2CCCN(C(=O)COc3cccc(F)c3)C2)n[nH]1 (configuration not stated) — higher, -49.4%
- CNCC(=O)N1CCCC(c2nccnc2Oc2cccc(F)c2)C1 (configuration not stated) — higher, 55.4%
- Cn1ccc2c(NC(=O)Cn3ncc4c(c3=O)CCCC4)cccc21 — lower, -90.4%
- Cc1nc(C2CN(Cc3scnc3C)CCO2)cc(N(C)C)n1 (configuration not stated) — lower, -79.5%
- OCCCN1CCc2onc(C(c3ccccc3)c3ccccc3)c2C1 — higher, 49.4%
- OCCN1CCc2[nH]nc(C(c3ccccc3)c3ccccc3)c2C1 — higher, 61.7%
- CC(O)CN1CCc2[nH]nc(C(c3ccccc3)c3ccccc3)c2C1 (configuration not stated) — higher, 42.3%
- c1coc(CN2CC[C@H]3O[C@@H](COCC4CC4)CC[C@H]32)c1 — lower, -93.2%
- CCN(CC)Cc1nc2c(o1)CN(S(=O)(=O)c1cccs1)C2 — higher, -61.5%
- CN(CCc1ccncc1)Cc1c(C2CCCC2)[nH]c2ncccc12 — higher, -56.1%
- CN(CCc1ccccc1)Cc1c(C2CCOCC2)[nH]c2ncccc12 — higher, -22.4%
- CN(CCc1ccccc1)Cc1c(C2CCNCC2)[nH]c2ncccc12 — higher, 54.6%
- Cc1ccc(CN2CCN(C3CSCCSC3)CC2CCO)o1 (configuration not stated) — higher, -73.5%
- CC(C)c1cc(C2CCN(C(=O)Cn3nc4ccccc4n3)CC2)[nH]n1 — lower, -107%
- O=C(c1ccc2[nH]ccc2c1)N1Cc2nc(CN3CCCCC3)oc2C1 — higher, -72.8%
- CC1CN(Cc2ccccc2)CCCN1CCS(C)(=O)=O (configuration not stated) — higher, 39.2%
- CNS(=O)(=O)CCCN1CCCN(Cc2ccccc2)CC1C (configuration not stated) — higher, 59.7%
- COCCN1CCN(CCCS(C)(=O)=O)CC1C (configuration not stated) — higher, -42.5%
- CC1CN(Cc2ccccc2)CCCN1CCCS(C)(=O)=O (configuration not stated) — higher, 53.2%
- COCCN1CCN(CCCS(=O)(=O)c2ccccc2)CC1C (configuration not stated) — lower, -121%
- CNS(=O)(=O)CCCN1CCCCCC1c1ccc(C)o1 (configuration not stated) — higher, 10.3%
- O=C(Cn1cccn1)Nc1ccc(N2CCOCC2)cc1 — higher, -6.33%
- CN(C)C(=O)Cc1nc(CN2CCOC(Cn3cccn3)C2)cs1 (configuration not stated) — higher, -56%
- Cc1nn(C)cc1CN1CCN(CC2(c3ccccc3)CC2)CC1 — higher, 67.2%
- Cc1nn(C)cc1CN1CCCCCC1c1ccccc1Cl (configuration not stated) — lower, -104%
- Cc1nn(C)cc1CN1CCC(C2Nc3ccccc3S(=O)(=O)N2)CC1 (configuration not stated) — lower, -123%
- CCn1c(C)cc(C(=O)N2CCC(NC(=O)c3ccc(C)o3)CC2)c1C — higher, -31.2%
- CN(C)CC1CSCCCN1C(=O)Nc1ccc(C(C)(C)C)cc1 (configuration not stated) — higher, -12.2%
- CN(C)CC1CSCCCN1S(=O)(=O)Cc1cccc(F)c1 (configuration not stated) — higher, 58.6%
- CN(C)CC1CSCCCN1S(=O)(=O)c1ccc(C(F)(F)F)cc1 (configuration not stated) — higher, 60.7%
- Cc1nccn1CC1CCCN1S(=O)(=O)Cc1cccc(F)c1 (configuration not stated) — higher, -54%
- CN(C)CC1CSCCCN1S(=O)(=O)Cc1ccc(C(F)(F)F)cc1 (configuration not stated) — higher, 10.1%
- CS(=O)(=O)C1CCN(S(=O)(=O)Cc2cccc(F)c2)CC1 — lower, -89.8%
- CC(C)N(Cc1ccc(C(=O)O)o1)C(C)C — higher, -21.6%
- Cc1cnc(N2CCc3c(c(COc4cncnc4)nn3C)C2)nc1 — lower, -95%
- CCc1nc(C2NC3(CCCC3)C(=O)N2CC2CC2)cs1 (configuration not stated) — higher, -67.6%
- CN(C)CCNC(=O)CCC1CCN(C(=O)c2ccc(Cl)cc2O)CC1 — higher, -57.2%
- Cc1ccc(CN2CCC3(CC(=O)N(c4ccc5c(c4)OCO5)C3)C2)o1 (configuration not stated) — higher, -11.7%
- Cc1nc(C)n(C2CCCN(C(=O)COc3ccccc3)C2)n1 (configuration not stated) — higher, -30.7%
- CCC[C@@H]1CN(S(=O)(=O)c2ccc(C)c(F)c2)C[C@H]1N(C)C — higher, 39.9%
- Cc1noc(C)c1-c1cccc(C2CCN(S(=O)(=O)N(C)C)CC2)n1 — lower, -81.4%
- Cc1ccc(C)c(S(=O)(=O)N2CCN(C)C3(CCC(=O)N(C)CC3)C2)c1 (configuration not stated) — lower, -107%
- Cc1ccc(F)c(S(=O)(=O)N2CCCC2c2ccncc2)c1 (configuration not stated) — higher, -73.9%
- Cc1ccc(S(=O)(=O)N2CC[C@@H](O)C2)c(F)c1 — higher, -13.3%
- Cc1noc(C)c1-c1n[nH]c2c1CN(S(=O)(=O)c1cccs1)CC2 — higher, -24.2%
- CCC[C@H]1CN(S(=O)(=O)c2cc(C)ccc2C)C[C@@H]1N — higher, 68.6%
- CCC[C@H]1CN(S(=O)(=O)c2cc(C)ccc2F)C[C@@H]1N — higher, 52.5%
- CCC[C@H]1CN(S(=O)(=O)c2ccc(-c3c(C)noc3C)s2)C[C@@H]1N — higher, 72.8%

Reference: ChEMBL document CHEMBL4513216, “Probing the Open Global Health Chemical Diversity Library for Multistage-Active Starting Points for Next-Generation Antimalarials” (ACS Infect Dis, 2020)
